Test results as given in PubChem BioAssay (NCATS).

Assay: qHTS profiling of the MIPE4 collection as inhibitors of Plasmodium falciparum (DD2) proliferation (AID 743345)
Conditions: P. falciparum Dd2 in erythrocytes, SYBR Green DNA, 72 h; at 28.5 µM (top of the series) unless noted
Description: Plasmodium falciparum is a virulent malarial parasite that kills 1-2 million people worldwide each year. Transmitted by mosquitoes, the sporozoite form of the parasite enters the blood stream to infect hepatocytes, where they become merozoites that infect red blood cells (erythrocytes). Within erythrocytes, merozoites begin a […] cycle of growth and division, after which the parasite is released to infect new red blood cells. Gametocytes, which form within erythrocytes as well, circulate in the bloodstream and are ingested by the mosquito, thereby completing the life cycle. To profile malarial isolates for differential chemical responses and to identify inhibitors of malarial growth, an assay that measures P. falciparum growth and replication within erythrocytes was employed. This assay uses a DNA binding fluorescent dye (SYBR Green) to detect parasite DNA following cell lysis. Because mature erythrocytes lack DNA, only Plasmodium-derived DNA is detected.
The SYBR Green viability assay was adapted from a method described previously (Plouffe et al., 2008). For screening 3 ul culture medium was dispensed into 1536 well black clear bottom plates (Aurora Biotechnologies) using a Multidrop Combi (Thermo Fisher Scientific Inc.), 23 nL compounds in DMSO were added by a pin tool (Kalypsys), and 5 ul of erythrocytes infected with P. falciparum (0.3% parasitemia, 2.5% hematocrit final concentration) were added. The plates were incubated at 37 C in a humidified incubator in 5% CO2 for 72 h, and 2 ul lysis buffer (20 mM Tris HCl, 10 mM EDTA, 0.16% saponin, 1.6% triton X, 10X SYBR Green I supplied as 10,000X […] by Invitrogen) was added to each well. The plates were mixed for 25 sec with gentle shaking and incubated overnight at room temperature in the dark. The following morning, fluorescence intensity at 485(14) nm excitation and 535(25) nm emission wavelengths was measured on an EnVision (Perkin Elmer) plate reader. Plate reads were normalized relative to the control inhibitor (0.29 uM artemisinin) and vehicle (DMSO) wells present on each plate and then corrected by an algorithm using vehicle-only control plates at the beginning and end of the compound plate stack.

Compound	parasite growth remaining, % of DMSO control (lower = more inhibition)
CCCC(CCC)C(=O)O	103%
CS(=O)(=O)Oc1ccc2c(NC(N)=O)c(C(=O)c3ccc(Cl)cc3Cl)oc2c1	82.7%
CN([C@@H](Cc1ccc(OS(=O)(=O)c2cccc3cnccc23)cc1)C(=O)N1CCN(c2ccccc2)CC1)S(=O)(=O)c1cccc2cnccc12	6.98%
O=c1[nH]c(-c2ccc(C(F)(F)F)cc2)nc2c1CSCC2	93.9%
CCn1cc(C(=O)O)c(=O)c2cc(F)c(N3CCNC(C)C3)c(F)c21 (stereo not given)	68.3%
c1ccc(-c2nn3c(c2-c2ccnc4cc(OCCN5CCOCC5)ccc24)CCC3)nc1	50.6%
NC(=O)c1ccc(-c2nc(-c3ccc4c(c3)OCCO4)c(-c3ccccn3)[nH]2)cc1	18.9%
COc1ccc(COc2cc3oc(=O)c4cc(C(C)O)ccc4c3cc2OC)cc1 (stereo not given)	77.1%
Cc1[nH]c(=O)c(C#N)cc1-c1ccncc1	14.6%
CC(C)C[C@H](NC(=O)[C@@H](O)[C@H](N)Cc1ccccc1)C(=O)O	10.1%
Nc1nc2c(ncn2COCCO)c(=O)[nH]1	97.6%
O=C(C1CC1)N1CC[C@@H](Cn2c(-c3ccc(-c4ccc5occc5c4)cc3)nc3cnccc32)C1	78.6%
Cc1c(CCOc2ccc(C(=O)O)cc2)c2cc(Cl)ccc2n1C(c1ccccc1)c1ccccc1	70.3%
NC(=O)c1cnccn1	94.9%
OCCC#Cc1nc(-c2ccc(F)cc2)c(-c2ccncc2)n1CCCc1ccccc1	21.2%
Cc1cn[nH]c1	10%
CC(C)OC(=O)C1=CN(C(=O)c2ccc(F)c(F)c2)CC(C)(C)c2c1[nH]c1ccccc21	44.6%
C[C@]12CC[C@H](O)CC1=CC[C@@H]1[C@H]2CC[C@]2(C)C(c3cccnc3)=CC[C@H]12	10% [at 9.64 µM]
COc1ccc2c3n(c(=NC(=O)c4cccnc4)nc2c1OC)CCN3	10.1%
C1COC(NC(C2CC2)C2CC2)=N1	88.7%

Compound	parasite growth remaining, % of DMSO control (lower = more inhibition)
NC(=O)c1ccc(I)c([N+](=O)[O-])c1	97.1%
COc1ccc(CCN2CCN(CCCc3ccccc3)CC2)cc1OC	95.6%
O=C(Nc1ccc(F)c(C(F)(F)F)c1)Nc1nnc(-c2ccncc2)s1	14.4%
O=C(O)[C@@H](c1ccc(OCc2ccc3ccccc3n2)cc1)C1CCCC1	102%
CCn1c(-c2nonc2N)nc2cnc(Oc3cccc(NC(=O)c4ccc(OCCN5CCOCC5)cc4)c3)cc21	57.9%
Cc1cc([C@@H](C)Nc2ccccc2C(=O)O)c2nc(N3CCOCC3)cc(=O)n2c1	16.9% [at 57.5 µM]
C[C@]1(c2nc3c(C(N)=O)cccc3[nH]2)CCCN1	94.9%
CCC(C)N(C)C(=O)c1cc2ccccc2c(-c2ccccc2Cl)n1 (stereo not given)	83.4%
CCOc1cc(N2CCC(O)CC2)ccc1Nc1ncc2c(n1)N(C)c1ccccc1C(=O)N2C	7.18%
CN(C)c1ccc(Nc2nc(N)n(C(=O)c3c(F)cccc3F)n2)cc1	51.7%
COc1ccc(-c2oc3cc(OC)ccc3c2C(=O)c2ccc(C#N)cc2)cc1	81.9%
CN[C@@H](C)C(=O)N[C@H]1CCCC[C@H]2CC[C@@H](C(=O)N[C@@H](c3ccccc3)c3cn(CCCCc4ccc(CCCCn5cc([C@@H](NC(=O)[C@@H]6CC[C@@H]7CCCC[C@H](NC(=O)[C@H](C)NC)C(=O)N76)c6ccccc6)nn5)cc4)nn3)N2C1=O	8.15%
COc1c(Cl)cc2c([nH]c3cnccc32)c1NC(=O)c1cccnc1C	72.7%
CCOc1cc(C=C2C(=O)N(c3ccccc3)N=C2C)cc(Cl)c1OCC(=O)OC	97.3%
CC[C@@H](C)[C@H](NC(=O)[C@H](CC1CCCCC1)NC(=O)c1ccno1)C(=O)N1CCC2(CCc3ccccc32)CC1	7.23%
Cc1n[nH]c(C)c1Cc1sc2c(c1C(=O)N1C[C@H](O)CO1)c(=O)n(C)c(=O)n2CC(C)C	107%
Cc1cc(Nc2nc(N[C@@H](C)c3ncc(F)cn3)ncc2Cl)n[nH]1	8.04%
CCC(C)n1ncn(-c2ccc(N3CCN(c4ccc(OC[C@H]5CO[C@](Cn6cncn6)(c6ccc(Cl)cc6Cl)O5)cc4)CC3)cc2)c1=O (stereo not given in full)	8.47%
Cc1ccnc(NS(=O)(=O)c2ccc(NC(=O)Nc3ccc(S(=O)(=O)Nc4nccc(C)n4)cc3)cc2)n1	70.2%
N=c1nc(N2CCCCC2)cc(N)n1O	33.6%
